# IL1B secr inh: qHTS for Inhibitors of Inflammasome Signaling: IL-1-beta AlphaLISA Primary Screen; AID 743279, 2014; 360,000 compounds, 4.7% hits; activity change, % at 57.5 µM; THP-1 LPS/ATP IL-1B secretion, AlphaLISA, 16 h; active compounds read low; in the data active = activity change below about -50%; inconclusive = mostly about -30% to -49%
#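 THP-1 cells pretreated 1 hr with compounds (up to 57.5 uM final), then stimulated with LPS (250 ng/mL final) plus ATP (1.25 mM final); secreted IL-1B measured by AlphaLISA after 16 hr, decreased signal indicating inhibition.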
# HT1080-NT tox: qHTS for induction of synthetic lethality in tumor cells producing 2HG: qHTS for the HT-1080-NT fibrosarcoma cell line; AID 686970, 2013; HT-1080-NT fibrosarcoma viability, CellTiter-Glo ATP luminescence, 48 h; 360,000 compounds, 1.6% hits; Potency, µM (series often up to 46.1 µM), for the others: top-dose activity, negative = less viability, actives largely listed as cytotoxic;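 also: NT is the 2HG producing partner of a matched IDH1 knockdown line; potency is read from the fitted curve at half-maximal effect; 0% = DMSO-treated cells and -100% = media-only wells without cells; nearly all actives have a fitted effect of over 55% in size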
#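 Read-out is CellTiter-Glo luminescence after 10 minutes at room temperature, following 48 hours' compound treatment of HT-1080-NT cells (750 cells/well, RPMI, 5% FBS, 37 degrees C).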
# DT40 TDP1 CPT: qHTS for Inhibitors of human tyrosyl-DNA phosphodiesterase 1 (TDP1): qHTS in cells in presence of CPT; chicken DT40 Tdp1-/-;hTDP1 cells + 20 nM CPT, ATP luminescence, 48 h; Potency, µM (doses to about 46.2 µM), inactives show at the top dose activity change, negative = growth inhibition, most hits filed as inhibitors; 420,000 compounds, 12% hits; AID 686979, 2013; also: potency is read from the fitted curve at half-maximal effect; nearly all actives have a fitted effect of over 55% in size
#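 Chicken DT40 Tdp1-/- cells stably complemented with human TDP1 were seeded at 400 cells/well in medium containing 20 nM camptothecin, exposed to pin-transferred compounds, and grown at 37 °C for at least 48 hr. Viability was read as ATP luminescence.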
# HT1080 IDH1KD tx: qHTS for induction of synthetic lethality in tumor cells producing 2HG: qHTS for the HT-1080-IDH1KD cell line. HT-1080 IDH1 knockdown viability, ATP luminescence, 48 h. Potency, µM (top dose mostly 46.1 µM), for inactives: at the top dose activity, negative = toxicity, actives largely listed as cytotoxic. 360,000 compounds, 2% hits;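 also: potency is read from the fitted curve at half-maximal effect; 0% = DMSO wells and -100% = cell-free medium wells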
#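 CellTiter-Glo luminescence after 48 h compound exposure at 37 degrees C of IDH1-knockdown HT-1080 cells in 5% FBS RPMI. %Activity scaled between DMSO wells and cell-free media wells, with curves fitted and assigned curve classes.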
# DT40 TDP1 no CPT: qHTS for Inhibitors of human tyrosyl-DNA phosphodiesterase 1 (TDP1): qHTS in cells in absence of CPT; DT40 Tdp1-/- hTDP1 cells, no CPT, ATP luminescence, 48 h; Potency, µM (series often up to 46.2 µM), inactives show at the top dose activity change, negative = growth inhibition, usual class: inhibitors; 420,000 compounds, 15% hits; also: potency is read from the fitted curve at half-maximal effect; nearly all actives have a fitted effect of over 55% in size
#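 Seeded 400 DT40-hTDP1 cells/well (vehicle DMSO, no 20 nM CPT); pinned compounds; ≥48 hr at 37 °C; CellTiter-Glo luminescence as viability measure.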
# Active calls of the source: *; ? = inconclusive; . = no result shown; ! = repeats disagree; [ ] = another dose, or the depositor's remark. Sampled rows, rich in hits. Any-hit rate of the full collection: about 19%. Unless noted, calls follow the shape of the dose curve; as a rule, active = well fitted curve in the direction sought with a large enough effect; inconclusive = small, poorly fitted or top-dose-only effect, or another doubt; inactive = no such curve, though single readings can be large; an effect the other way counts as inactive or inconclusive. Unless noted, % is scaled to controls: 0 for no effect and ±100 for the full control effect.
SMILES,IL1B secr inh,HT1080-NT tox,DT40 TDP1 CPT,HT1080 IDH1KD tx,DT40 TDP1 no CPT
O=C(CNCc1ccccc1)Nc1ccc(Cl)cc1,1,8.2µM*,-17%,8.2µM*,?
COc1cccc(CNC(=O)C(=O)N2CCC3(CC2)OCCN3S(=O)(=O)c2ccc(C)cc2)c1,-11,0%,-3%,-1%,-3%
COc1ccc(-c2oc(=O)c3cc(OC)c(OC)cc3c2-c2ccc3c(c2)OCO3)cc1,-11,-3%,16µM*,-6%,18µM*
O=C(CC(=O)c1ccccc1)Nc1ccc(Cl)cc1,-77*,-25%,?,?,?
O=C1CC/C=C\C[C@@H](CC(=O)N(CCO)Cc2ccccc2)C(=O)NCCO1,-5,24%,-8%,3%,-11%
Cc1cc(NC(=O)c2cccc(S(=O)(=O)N3CCCCCC3)c2)n(-c2ccccn2)n1,-18,3%,?,2%,21µM*
Cc1ccccc1-c1nc(C(=O)NCC2CCCO2)cc2c1[nH]c1ccccc12 (centres undefined),-51*,-19%,12µM*,-4%,18µM*
Cc1ccc(C)c(S(=O)(=O)N2CCN(C(=O)CCNS(=O)(=O)c3ccc(C)c(C)c3)CC2)c1,-5,-9%,?,-25%,18µM*
CCc1nc2c(OCCC3CCCCC3)cccn2c1N(C)C(=O)C1CC1,0,?,18µM*,?,13µM*
COc1ccc(C(C(=O)NC2CCCC2)N(C(=O)c2snc(-c3ccc(F)cc3)c2N)c2ccc(F)cc2)cc1 (centres undefined),47,?,9.2µM*,?,15µM*
C=CCN1C(=O)N(c2ccccc2)C(=O)C1CC(=O)Nc1ccc(OC)cc1 (centres undefined),-17,-1%,13%,2%,7%
O=C(CN(c1ccccc1)S(=O)(=O)c1ccccc1)NCCSCc1ccco1,-5,3%,-19%,-2%,-27%
CN(C)S(=O)(=O)c1ccc(NC(=S)NC(=O)C2CCC2)cc1,3,-4%,2%,-3%,-4%
COc1ccc(C(NC(=O)C2CCN(CCCOc3ccccc3)CC2)c2cccs2)cc1 (centres undefined),-56*,?,?,?,?
CC(C)CN(c1ccccc1)S(=O)(=O)c1nnc(NC(=O)C(C)C)s1,8,4%,1%,6%,-5%
Cn1cccc1C(=O)OCC(=O)N1c2ccccc2NC(=O)C1(C)C,-6,14%,-28%,12%,?
CC1=C(C(=O)Nc2ccc(CC(=O)NCc3ccc(OC(C)C)cc3)cc2)SCCO1,62,?,0.16µM*,?,0.18µM*
CCCn1c(N)c(C(=O)COC(=O)CCNS(=O)(=O)c2ccccc2F)c(=O)[nH]c1=O,-1,6%,3%,1%,?
Cc1ccc(OCC(=O)Nc2ccc3nc(Nc4cccc(Cl)c4)cc(C)c3c2)cc1,.,.,4%,.,-1%
Cc1ccc(C)c(OCCn2cc(C(=O)c3ccco3)c3ccccc32)c1,.,.,21µM*,.,13µM*
OC[C@@H]1CN(Cc2ccc(-c3ccccc3)cc2)C[C@H](n2cnc3c(N4CCOCC4)ncnc32)O1,-27,18µM*,?,21µM*,?
Cc1nc(CS(=O)(=O)c2ccc(Cl)cc2)cc(N2CCOCC2)n1,15,13%,-8%,12%,-8%
CC(C)C[C@H]1CN([C@@H](CC(C)C)CN2CCC[C@@H]2CN2C(=S)NC[C@@H]2Cc2ccc(O)cc2)C(=S)N1CCc1ccccc1,?,?,13µM*,?,9.2µM*
CCOC(=O)c1c(NC(=O)/C=C/C(=O)O)sc(C)c1-c1ccc(C)c(C)c1,-95*,?,?,?,?
CCOC(=O)c1ccc(N/C=C/C(=O)c2ccc(OC)c(OC)c2)cc1,-21,-19%,-18%,?,?
SMILES,IL1B secr inh,HT1080-NT tox,DT40 TDP1 CPT,HT1080 IDH1KD tx,DT40 TDP1 no CPT
CCn1c(SCC(=O)Nc2cc3oc4ccccc4c3cc2OC)nnc1-c1cccs1,0,10%,?,3%,?
CCCCCN(C(=O)CCC(=O)OCc1cc(C)ccc1C)c1c(N)n(CCCC)c(=O)[nH]c1=O,-63*,-26%,23µM*,-19%,26µM*
CC1CCCCC1NC(=S)Nc1ccc(Cl)cc1Cl (centres undefined),-9,-7%,-2%,-3%,?
COc1cccc(CNC(=O)CCCn2c(=O)c3cccn3c3ccc(F)cc32)c1OC,.,.,12µM*,.,8.2µM*
Cc1cc2nc(N)sc2cc1[N+](=O)[O-],?,0%,-14%,0%,?
Cc1ccc(S(=O)(=O)Nc2ccccn2)cc1[N+](=O)[O-],11,7%,9%,3%,-17%
Cc1nn(-c2nc3ccccc3[nH]2)c(=O)c2ccccc12,-16,1.5µM*,1.8µM*,1.5µM*,2.1µM*
O=C(CCNS(=O)(=O)c1ccccc1)N1CCN(c2ccccc2)CC1,12,5%,-9%,13%,2%
COc1ccccc1C1CN=NC12CCCc1ccccc1C2=O (centres undefined),-23,-22%,?,-15%,?
CN(Cc1ccccc1)C(=O)c1[nH]cnc1C(=O)NC1CCN(C(=O)OC(C)(C)C)CC1,15,0%,21µM*,2%,?
CCNC(=O)CSc1nc2ccccc2c(=O)n1-c1cccc(OC)c1,-17,7%,0%,3%,-8%
COc1ccc(C)cc1NC(=O)CNC(C)C(=O)Nc1ccc(C(C)=O)cc1 (centres undefined),45,6%,0%,-1%,2%
COC(=O)/C(=C\Nc1ccc(Cl)cc1Cl)NC(=O)c1ccc(Cl)cc1Cl,?,?,21µM*,?,?
Cc1cccc(NC(=O)CCNS(=O)(=O)c2ccc3c(c2)CCN3C(=O)C2CC2)c1,.,.,18µM*,.,21µM*
CCCCCc1ccc(-c2ccc(OC)cc2)nc1,-1,18%,0%,11%,-25%
Cc1nc(N)nc(Nc2ccc(C#N)cc2)c1Br,-5,0%,?,-2%,?

# High-throughput results: PubChem BioAssay, National Center for Advancing Translational Sciences (NCATS)
